Test [1] addresses Aldehyde dehydrogenase, mitochondrial (Homo sapiens) (UniProt P05091). The test can be described thus: qHTS for Inhibitors of the Aldehyde Dehydrogenase Family (ALDH2) Primary screen (AID 2061308; further: nearly all actives have a fitted effect of over 55% in size; further: potency means the concentration at half of the fitted maximal effect). (qHTS replaces the single test concentration by a dilution series.)
Test [2] concerns the target Retinaldehyde dehydrogenase 3 (Homo sapiens) (UniProt P47895). The test can be described thus: qHTS for Inhibitors of the Aldehyde Dehydrogenase Family (ALDH1A3) Confirmatory screens (AID 2061311). Further: nearly all actives have a fitted effect of over 60% in size. Further: potency means the concentration at half of the fitted maximal effect.
In test [3] the target is Retinal dehydrogenase 2 (Homo sapiens) (UniProt O94788). Description: qHTS for Inhibitors of the Aldehyde Dehydrogenase Family (ALDH1A2) Confirmation screens (AID 2061314). Further: nearly all actives have a fitted effect of over 65% in size. Further: potency means the concentration at half of the fitted maximal effect.
Test [4] deals with Retinaldehyde dehydrogenase 3 (Homo sapiens) (UniProt P47895). The test can be described thus: qHTS for Inhibitors of the Aldehyde Dehydrogenase Family (ALDH1A3) Primary screen (AID 2061315). Further: potency means the concentration at half of the fitted maximal effect.
Test [5] deals with Aldehyde dehydrogenase 1A1 (Homo sapiens) (UniProt P00352). The test can be described thus: qHTS for Inhibitors of the Aldehyde Dehydrogenase Family (ALDH1A1) Confirmatory screens (AID 2061316). Further: nearly all actives have a fitted effect of over 65% in size.

Several values for one entry are separate records, joined by “and”; a condition that tells them apart may be missing. Equal entries are not always repeated. Inconclusive results are not listed. A number with no mark means an inactive call. Activity calls are given as the source filed them. The call rests on the fitted dose curve; in most records, active means well fitted curve in the direction sought with a large enough effect; inconclusive means small, poorly fitted or top-dose-only effect, or another doubt; inactive means no such curve, though single readings can be large; an effect the other way counts as inactive or inconclusive.

Turning to `COc1ccc(C2Nc3cccc4cccc(c34)N2)cc1`, in test [1], the Potency entry was “inactive”.

For the molecule `N#Cc1cccc(CSc2nc3ncc(Br)cc3[nH]2)c1`, the Potency result in test [1] was “inactive”.

Take `Cc1ccsc1CN(C)c1ncnc2ccc(-c3ccc(C(=O)N(C)C)o3)cc12`: the Potency result in test [1] was “inactive”.

Regarding `C/C(=C\c1ccc2c(c1)OCO2)C1Nc2cccc3cccc(c23)N1`, the Potency entry in test [1] was “inactive”. Further, the Potency in test [2] is 2.83 µM (active).

Turning to `Oc1ccc(COCc2ccc(F)cc2)c2cccnc12`, the Potency entry in test [1] is “inactive”. In test [2], the Potency is 10.1 µM (active).

As to `c1csc(CNc2ccc(N3CCCCC3)cc2)c1`, the Potency result in test [1] was “inactive”. The Potency in test [2] is 20.1 µM (active).

Turning to `CCC(=O)NC(c1cc(Cl)c2ccccc2c1O)C1CC1` (configuration not stated), the Potency entry in test [1] was “inactive”.

In the case of `CC(C)N1CCc2c(sc(NC(=O)c3ccccc3)c2-c2nc3ccccc3s2)C1`, in test [1], the Potency is 22.4 µM (active). Further, the Potency result in test [2] was “inactive”.

Consider `Cc1ccc(Nc2c(F)cccc2Cl)c(CC(=O)O)c1`, for which the Potency result in test [1] was “inactive”.

`FC(F)(F)c1cc(Cl)cc(-c2ccc(CNc3nc(-c4ccccc4C(F)(F)F)nc4ccccc34)cc2)c1`: the Potency result in test [1] was “inactive”.

For `CN(C(=O)OC(C)(C)C)c1ccc(-c2nc3ccccc3s2)cc1`, the Potency result in test [1] is “inactive”.

Take `CC(=O)c1ccc(N2CCN(S(=O)(=O)c3ccc4c(c3)C(Cl)(Cl)C(=O)N4)CC2)cc1`: the Potency result in test [1] is “inactive”. Besides, the Potency in test [2] was 2.82 µM (active) and 1.12 µM (active); in test [3], 6.34 µM (active).

`CCC(=O)NC(c1cc(Cl)c2ccccc2c1O)C(C)C` (configuration not stated): the Potency result in test [1] is “inactive”. The Potency in test [2] is 12.7 µM (active); in test [3], 28.3 µM (active).

Consider `C=C1/C(=C/C=C2\CCC[C@]3(C)[C@@H]([C@H](C)/C=C/[C@H](O)C4CC4)CC[C@@H]23)C[C@@H](O)C[C@@H]1O`, for which the Potency entry in test [1] is “inactive”.

On to `O=C(O)c1cccc(-c2noc(-c3ccc(F)cc3)n2)c1`, for which, in test [1], the Potency result is “inactive”.

Regarding `FC(F)(F)c1ccccc1-c1nc(NCc2ccc(-c3cccc4ccccc34)cc2)c2ccccc2n1`, in test [1], the Potency result was “inactive”.

Take `O=C(O)c1ccc(-c2noc(-c3ccc(Cl)cc3)n2)cc1`: the Potency result in test [1] is “inactive”.

As to `O=C(O)c1ccc(Cc2c(-c3cccc(-c4ccccc4)c3)[nH]n(-c3nc(C(=O)O)cs3)c2=O)cc1`, in test [1], the Potency result is “inactive”.

For `CCN(CC)C(=O)CC(c1ccc2c(c1)OCO2)c1c(O)cc(OC)cc1OC` (configuration not stated), the Potency entry in test [1], in test [2], in test [3] and in test [4] was “inactive” throughout.

For `Cn1cc(CCn2cnc(-c3cnn(C)c3)c2-c2ccc(C#N)cc2)cn1`, in test [1], the Potency entry was “inactive”.

For the molecule `COc1ccc(CNc2ccc(N3CCN(C(C)=O)CC3)cc2)cc1OC`, the Potency result in test [1] is “inactive”. The Potency in test [2] and in test [3] was 12.7 µM (active) in each case.

For the molecule `CC(C)(C)OC(=O)N[C@@H](Cc1ccc(O[S+](=O)([O-])c2cccnc2)cc1)C(=O)N1CCN(c2ccccc2)CC1`, the Potency result in test [1] and in test [4] was “inactive” each time. For the same molecule, the results for the Potency in test [2] and in test [3] were 28.3 µM (active) and 15.9 µM (active), respectively.

On to `CC(C)(C)OC(=O)N1CCN(c2ccc(NCc3ccc(-c4cc(C(F)(F)F)cc(C(F)(F)F)c4)o3)cc2)CC1`, for which the Potency result in test [1] is “inactive”.

For `Oc1ccc(/C=C/c2ccccc2)c2cccnc12`, the Potency result in test [1] is “inactive”. Moreover, in test [2], the Potency was 14.2 µM (active).

For the molecule `O=[N+]([O-])c1ccccc1S(=O)(=O)Nc1cccc2cccnc12`, the Potency result in test [1] is “inactive”. Also, the Potency in test [2] was 12.7 µM (active); in test [3], 0.712 µM (active).

With `CNC(=O)c1ccccc1Nc1cc(Nc2ccc(N3CCOCC3)cc2OC)ncc1C(F)(F)F`, the Potency result in test [1] is “inactive”. Further, the Potency in test [2] was 3.57 µM (active).

For the molecule `O=C(NCCc1ccc(O)c(O)c1)c1cc2sccc2n1Cc1ccccc1`, the Potency entry in test [1] was “inactive”.

With `FC(F)(F)c1ccccc1-c1nc(NCc2ccc(-c3cccnc3)cc2)c2sccc2n1`, the Potency entry in test [1] was “inactive”.

In the case of `O=C1c2ccccc2C(=O)c2cc(S(=O)(=O)Nc3cccc4cccnc34)ccc21`, the Potency result in test [1] is “inactive”. Besides, the Potency in test [2] is 15.9 µM (active).

As to `CC(=O)c1ccc(N2CCN(S(=O)(=O)c3cc4c(cc3Cl)NC(=O)C4)CC2)cc1`, in test [1], the Potency entry is “inactive”. In test [2], the Potency is 3.55 µM (active).

Consider `Cc1ccc(-c2ccc(=O)n(CC(=O)NCCc3ccccc3)n2)cc1`, for which the Potency result in test [1] and in test [4] was “inactive” each time. Also, the Potency in test [2] was 0.447 µM (active); in test [3], 11.2 µM (active).

For the molecule `Cc1ccc2nc3sc(C(=O)NCCc4cccnc4)cc3cc2c1`, the Potency result in test [1] was “inactive”. Further, the Potency in test [2] is 12.7 µM (active).

As for `N#Cc1nc(NCC(F)F)c2ncn(-c3cccc(Cl)c3)c2n1`, in test [1], the Potency entry is “inactive”.

With `CN(C)c1cnc2c(O)ccc(C(=O)O)c2c1`, the Potency result in test [1] and in test [4] was “inactive” in each case. Further, the Potency was 8.96 µM (active) in test [2] and 5.04 µM (active) in test [3].

In the case of `CO[C@H]1c2cc(C(C)C)c(O)c(O)c2[C@@]23CCCC(C)(C)C2[C@@H]1OC3=O` (some centres not stated), in test [1], the Potency result was “inactive”. Also, the Potency in test [2] and in test [3] was 6.97 µM (active) each time.

As for `COc1ccc(/C=C(\C)C2Nc3cccc4cccc(c34)N2)cc1`, in test [1], the Potency result is “inactive”.

Regarding `O=C(C(NS(=O)(=O)c1ccc2[nH]c(=O)ccc2c1)c1cccc(C(F)(F)F)c1)N(Cc1ccco1)Cc1cccs1` (configuration not stated), the Potency entry in test [1], in test [4] and in test [5] was “inactive” throughout. For the same molecule, the Potency in test [2] was 25.2 µM (active); in test [3], 12.7 µM (active).

Regarding `CNc1ncc(-c2cccc3ccccc23)o1`, the Potency entry in test [1] and in test [4] was “inactive” each time. Besides, the Potency is 25.2 µM (active) in test [2] and 10.1 µM (active) in test [3].

In the case of `N#CN1CCC(NS(=O)(=O)c2ccc(C(F)(F)F)cc2)CC1`, the Potency result in test [1], in test [2], in test [4] and in test [5] was “inactive” each time. Also, the Potency in test [3] was 12.7 µM (active).

Consider `N[C@@H]1CCN(c2cnc3c(O)ccc(C(=O)O)c3c2)C1`, for which the Potency entry in test [1], in test [4] and in test [5] was “inactive” each time. For the same molecule, the figures for the Potency in test [2] and in test [3] were 12.7 µM (active) and 25.2 µM (active), respectively.

Take `O=[S+]([O-])(Nc1nccs1)c1ccc(NCc2cc(F)cc(Cl)c2O)cc1`: the Potency entry in test [1], in test [2], in test [3] and in test [4] was “inactive” each time.

`COc1cc(O)ccc1OCCNCC(O)COc1cccc2[nH]c3ccccc3c12` (configuration not stated): the Potency result in test [1] is “inactive”. Further, the Potency in test [2] was 12.7 µM (active); in test [4], 3.16 µM (active).

Take `O=C1CCCC2=C1C1(CCC1)N=C(Nc1nc3ccccc3o1)N2`: the Potency entry in test [1], in test [4] and in test [5] was “inactive” in each case. Further, the Potency was 12.7 µM (active) in test [2] and 7.98 µM (active) in test [3].

As to `COc1ccc(C(=O)N(Cc2ccccc2)Cc2ccco2)c(O)c1`, the Potency result in test [1] and in test [4] was “inactive” throughout. The figures for the Potency in test [2] and in test [3] were 14.2 µM (active) and 25.2 µM (active), respectively.

The values above are taken from PubChem BioAssay (NCATS).
